In PubChem BioAssay AID1861 (The Scripps Research Institute Molecular Screening Center, 2009) one finds inhibition data, which are given here for 61 compounds.

The structures appear in SMILES notation. About 3,100 (1.1%) of roughly 290,000 compounds were called active. Rule as the data show it: active = inhibition above about 16% (passing the limit was not always enough); inactive = the rest. The sample as a whole holds a higher share of actives than the screen did.

Chain of Neuropeptides B/W receptor type 1 (Homo sapiens) (P48145 whole entry, looked up): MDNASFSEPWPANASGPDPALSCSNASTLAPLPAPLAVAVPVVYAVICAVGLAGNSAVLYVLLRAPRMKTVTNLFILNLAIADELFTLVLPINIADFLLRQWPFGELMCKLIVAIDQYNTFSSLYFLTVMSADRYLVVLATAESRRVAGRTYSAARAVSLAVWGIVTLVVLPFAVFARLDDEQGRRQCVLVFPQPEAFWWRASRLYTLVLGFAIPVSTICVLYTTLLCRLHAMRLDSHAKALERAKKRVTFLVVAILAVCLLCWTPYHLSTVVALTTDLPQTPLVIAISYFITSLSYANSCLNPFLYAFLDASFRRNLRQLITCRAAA

The assay concerns the target Neuropeptides B/W receptor type 1 (Homo sapiens) (UniProt P48145). Nature of the assay: GPR7 receptor antagonists, primary screen, cell-based, fluorescence, single concentration (AID 1861).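 Also: cells stimulated with the agonist NPW; 0% = agonist with vehicle and 100% = vehicle without agonist.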 The settings on record: GPR7-expressing cells, fluorescence antagonist assay; at 4.4 µM; active compounds read high.
Regarding `C/C(=N\NC(=O)c1cccc([N+](=O)[O-])c1)c1cccnc1`, the inhibition was -13.8% (inactive). The value for `CCC1=Nc2cc(C(=O)NCCCN3CCOCC3)ccc2Sc2ccc(Br)cc21` was 0.03% (inactive); that for `CCOCCCNC(=O)C(NC(=O)CNC(=O)c1ccccc1)c1ccc(OC)cc1` (stereo unspecified) was -6.22% (inactive); that for `CCOC(=O)C1=C(C)NC(C)=C(C(=O)OCC)C1c1ccccn1` was 18.9% (active). The same measure for `CCn1c(COc2ccccc2)nnc1SCC(=O)NCc1ccco1`: 3.08% (inactive); for `CCOC(=O)C1CSC(CC(=O)Nc2ccc(OCC)cc2)C(=O)N1` (stereo unspecified): 31.6% (active).

`O=[N+]([O-])c1ccccc1S(=O)(=O)Nc1cccc2cccnc12`: the inhibition was -12.1% (inactive). In the case of `O=C(NCCS(=O)(=O)c1ccc(Br)cc1)c1ccccc1Cl`, the inhibition is 1.64% (inactive). The same measure for `COc1ccccc1-n1c(SCC(=O)Nc2cccc(C(=O)O)c2)nnc1-c1ccccc1O`: -17.1% (inactive); for `Cc1cccc(-c2nnc(SCC(=O)O)n2Cc2ccccc2)c1`: -5.33% (inactive); for `CCOC(=O)C1Sc2[nH]c(=O)sc2C(c2ccc(Cl)cc2)C1C(=O)OCC` (stereo unspecified): -3.9% (inactive). The value for `COc1ccc(C2CC(c3ccc(C)cc3)Nc3ncnn32)cc1` (stereo unspecified) was 3.36% (inactive). The same measure for `Cc1cccc(CS(=O)(=O)c2ncc(Cl)c(C(=O)Nc3ccc(F)cc3)n2)c1`: 39.8% (active). `O=C(NCCc1c[nH]c2ccccc12)C1CCN(Cc2ccc(Br)cc2)CC1`: the inhibition is 6.85% (inactive).

For `Cc1cc(=O)oc(C)c1C(=O)NC1CC(C)(C)NC(C)(C)C1`, the inhibition was 6.27% (inactive). The same measure for `Cn1nccc1C(=O)N1CCCC(C(=O)c2ccc(Oc3ccccc3)cc2)C1` (stereo unspecified): -11.3% (inactive); for `CC(=O)Nc1ccc(S(=O)(=O)NC2Cc3ccccc3C2)cc1`: 17.6% (inactive). The value for `Cn1c(=O)[nH]c(=O)c2c1nc(N(CCO)Cc1ccccc1)n2Cc1ccccc1Cl` was 27.1% (active). `Cc1ccc2[nH]c3c(c2c1)CN(C(=O)CN1CCN(c2ccccc2)CC1)CC3`: the inhibition was 3.49% (inactive). The value for `O=C(Nc1ccc2ccccc2c1)Nc1ccc2snnc2c1` was 31.3% (active); that for `COc1ccccc1N1CCN(C(=O)c2ccc(NC3=NC4CS(=O)(=O)CC4S3)cc2)CC1` (stereo unspecified) was -7.21% (inactive). For `CCc1nn(CC(=O)N2CCN(CC)CC2)c(=O)c2cccn12`, the inhibition is -11.1% (inactive). The same measure for `C=CCn1c(CNC(=O)c2ccco2)nnc1SCC(=O)c1ccc(OC)cc1`: -0.25% (inactive); for `CCc1ccc(N2CC(C(=O)N3CCCCCC3)CC2=O)cc1` (stereo unspecified): -4.17% (inactive). The same measure for `CC(=O)Nc1ccc(NC(=O)CSc2nnnn2-c2ccccc2F)cc1`: -7.45% (inactive); for `O=C(NC(=S)NC1CCCCC1)c1ccc(Cl)cc1`: -18.6% (inactive).

Turning to `Cc1ccccc1CN1CCNC(=O)C1CC(=O)NCCC1=CCCCC1` (stereo unspecified), the inhibition is -1.59% (inactive).

Consider `O=C1OC(OC(=O)c2ccccc2Br)C(N2CCOCC2)=C1Cl` (stereo unspecified), for which the inhibition is -8.99% (inactive). Regarding `Cc1cccc(-c2nc3ccc(C(=O)NCCN4CCN(C)CC4)cc3nc2-c2cccc(C)c2)c1`, the inhibition is 31.6% (active). Take `Cc1ccc(NC2=C(Cl)C(=O)OC2OC(=O)c2ccccc2C)cc1` (stereo unspecified): the inhibition was 36.4% (active). For `COc1ccc(N(CC(=O)Nc2cc(OC)ccc2OC)S(=O)(=O)c2c(C)noc2C)cc1`, the inhibition is -4.71% (inactive).

For `Brc1ccccc1CN1CCC(Cc2ccccc2)CC1`, the inhibition is -13.6% (inactive). Take `CCc1ccc(C(=O)OCC(=O)Nc2cccc(S(=O)(=O)NC3=NCCCCC3)c2)cc1`: the inhibition was 11.6% (inactive). The same measure for `CCN1CCN(c2c(Cl)cccc2NC(=O)c2ccc(Br)o2)CC1`: 23.7% (active); for `CC(C(=O)NC1CCS(=O)(=O)C1)N1C(=O)/C(=C/c2ccc(Cl)cc2)SC1=S` (stereo unspecified): 14.5% (inactive); for `CC1=C/C(=N\OS(=O)(=O)c2ccccc2)C=CC1=O`: -2.03% (inactive). The same measure for `Cc1cccc(NS(=O)(=O)c2ccc([N+](=O)[O-])cc2)n1`: 17.4% (inactive). The value for `CN(C(=O)CCN1C(=O)/C(=C/c2ccccc2F)SC1=S)C1CCS(=O)(=O)C1` (stereo unspecified) was -4.44% (inactive).

`CC1CCCN(CCCNC(=O)CN2C(=O)COc3ccc(S(=O)(=O)N4CCOCC4)cc32)C1` (stereo unspecified): the inhibition is -10.9% (inactive). The value for `O=C(Nc1nc(-c2ccc3c(c2)OCO3)cs1)c1ccncc1` was 31.8% (active); that for `CCOc1ccc(CN2CCC(n3nccc3NC(=O)C3CC3)CC2)cc1CO` was 1.55% (inactive). The same measure for `O=C(O)c1ccc(OCC2CCCO2)cc1` (stereo unspecified): -9.77% (inactive); for `COc1ccc(CCNC(=O)c2ccccc2OCc2ccccc2)cc1`: 1.73% (inactive); for `CC1(C)CC(N2CCN(C(c3ccccc3)c3ccccc3)CC2)=CC(=[N+]2CCCCC2)C1`: 66% (active).

Turning to `c1ccc2c(c1)CCc1snnc1-2`, the inhibition was -15.5% (inactive). For `O=C(/C=C/Sc1ncn[nH]1)c1ccc(Cl)cc1`, the inhibition was 4.91% (inactive). The value for `CCOC(=O)N1CCN(S(=O)(=O)c2ccc(OC)cc2)CC1` was -0.89% (inactive); that for `COc1cc(OC)cc(C(=O)Nc2ccc(S(=O)(=O)Nc3cc(C)on3)cc2)c1` was -3.8% (inactive). The value for `CC1CC(=O)N(CC(=O)Nc2cccc(Cl)c2)c2ccccc2S1(=O)=O` (stereo unspecified) was 0.41% (inactive); that for `COc1ccc2c(CC(=O)N3CCc4cc(OC)c(OC)cc4C3)coc2c1` was 20.9% (active). For the compound `O=C(COC(=O)C1CCCCC1)Nc1ccc([N+](=O)[O-])cc1`, the inhibition is 23.9% (inactive). The value for `CC(=O)OC(C(=O)NC1CCCCC1)c1ccccc1` (stereo unspecified) was -8.98% (inactive). The value for `COc1ccc(C(=O)CN2C(=O)NC(C)(c3ccc(C)cc3)C2=O)cc1OC` (stereo unspecified) was 22.6% (inactive); that for `COc1cccc2cc(C(N)=O)/c(=N\NC(=O)c3ccccc3)oc12` was 20.9% (inactive). The same measure for `CN(c1ccccc1)S(=O)(=O)c1ccc(C(=O)NCCc2ccccc2)cc1`: 23.9% (active).

`CCOC(=O)N1CCN(C(=O)C(C)NC(=O)c2ccco2)CC1` (stereo unspecified): the inhibition was -2.9% (inactive). The same measure for `N#Cc1c(Cl)nc(-c2cccnc2)nc1-c1ccccc1`: 4.22% (inactive); for `Cc1ccc(NC(=S)N(CCCN2CCC(C)CC2)Cc2ccco2)cc1`: 26.8% (active); for `Clc1ccc(C[n+]2cc(-c3ccccc3)n3c2CCC3)cc1`: -5.39% (inactive). The value for `C/C(=N\NC(=O)c1cc2c(s1)CCC(C)C2)c1cccnc1` (stereo unspecified) was -6.07% (inactive). Turning to `COc1cccc2[nH]c(C(=O)NCCc3ccccc3)cc12`, the inhibition is -9.64% (inactive).

Usually inhibition stands for the drop in the measured response relative to a control, in per cent.
